# Bioassay records from PubChem.
# MCF10A rerep – A quantitative high throughput screen for small molecules that induce DNA re-replication in MCF 10a normal breast cells; MCF 10A DNA re-replication, Hoechst nuclear intensity, 48 h; Potency, µM (doses to about 46.1 µM), actives largely listed as activators; actives 2.9% (n = 350,000); AID 624296, 2012; also: nearly all actives have a fitted effect of over 50% in size
# KB-3-1 cytotox – qHTS assay for MDR1-selective chemotherapeutics: Primary screen using the parental adenocarcinoma cell KB-3-1; KB-3-1 viability, CellTiter-Glo ATP luminescence, 72 h; Potency, µM (doses to about 46.1 µM), usual class: cytotoxic; actives 1.4% (n = 400,000); AID 1347075, 2019; also: nearly all actives have a fitted effect of over 60% in size
#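 KB-3-1 cells, DMEM (no phenol red) + 10% FBS; compound by pin transfer, 72 h, 37 °C. Readout: CellTiter-Glo luminescence after 10 min. Data normalized, curve-fitted.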
# SW480 rerep – A quantitative high throughput screen for small molecules that induce DNA re-replication in SW480 colon adenocarcinoma cells; AID 624297, 2012; actives 1.8% (n = 340,000); Potency, µM (doses to about 46.1 µM), most hits filed as activators; SW480 DNA re-replication, Hoechst DNA content imaging, 48 h; also: nearly all actives have a fitted effect of over 55% in size
#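 DNA re-replication was detected as more nuclei of elevated Hoechst intensity after 48 hr exposure to compound (23 nL pinned per well of 250 cells).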
# HT1080 IDH1KD tx – qHTS for induction of synthetic lethality in tumor cells producing 2HG: qHTS for the HT-1080-IDH1KD cell line. actives 2% (n = 360,000). Potency, µM (highest dose often 46.1 µM), hits mostly cytotoxic. HT-1080 IDH1 knockdown viability, ATP luminescence, 48 h
#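 In this qHTS, HT-1080 cells depleted of IDH1 are exposed for 48 h at 37 °C to compound titrations. Toxicity is scored from CellTiter-Glo luminescence, with DMSO as full viability and medium alone as none.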
# KB-V1 cytotox – qHTS assay for MDR1-selective chemotherapeutics: Primary screen using the drug-selected MDR subline cells KB-V1; KB-V1 MDR cells viability, CellTiter-Glo, 72 h; Potency, µM (titrated, usually from 46.1 µM), actives largely listed as cytotoxic; actives 3.4% (n = 400,000); AID 1347076, 2019; also: nearly all actives have a fitted effect of over 60% in size
#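 KB-V1 MDR subline cells in DMEM (phenol-red free, 10% FBS) exposed to compounds in qHTS concentration series for 72 h at 37 degrees C. Viability read by CellTiter-Glo luminescence; concentration-effect curves fitted after normalization and correction.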
# HT1080NT lethal – qHTS for induction of synthetic lethality in tumor cells producing 2HG: qHTS for the HT-1080-NT fibrosarcoma cell line | actives 1.6% (n = 360,000) | Potency, µM (titrated, usually from 46.1 µM), actives largely listed as cytotoxic | AID 686970, 2013 | HT-1080-NT fibrosarcoma viability, CellTiter-Glo ATP luminescence, 48 h;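 also: NT is the 2HG producing partner of a matched IDH1 knockdown line; nearly all actives have a fitted effect of over 55% in size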
#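 Viability of the 2HG-overproducing fibrosarcoma line after 48 hours of compound exposure at 37 degrees C was determined by luminescence with CellTiter-Glo, and concentration-effect curves were then fitted and categorized.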
# Hits are given with their value; . = inactive; ? = inconclusive; / = not tested or not shown; [ ] = another dose, or the depositor's remark. In the library only some 7.9% were active in any assay of this set; here they are far more common. Calls follow the shape of the dose curve; as a rule, active = well fitted curve in the direction sought with a large enough effect; inconclusive = small, poorly fitted or top-dose-only effect, or another doubt; inactive = no such curve, though single readings can be large; an effect the other way counts as inactive or inconclusive.
SMILES,MCF10A rerep,KB-3-1 cytotox,SW480 rerep,HT1080 IDH1KD tx,KB-V1 cytotox,HT1080NT lethal
COc1ccc(C2C(C#N)=C(SC)NC3=C2C(=O)CC(C)(C)C3)cc1 (stereo not given),.,?,.,.,?,.
CC(C)C(NC(=O)c1ccc(Cl)cc1)C(=O)NCC1CCCO1 (stereo not given),.,.,.,.,?,.
COc1ccc(S(=O)(=O)N2CCCC(C(=O)N3CCN(Cc4ccccc4)CC3)C2)cc1Cl (stereo not given),/,.,/,.,.,.
COc1ccc(C(=O)C(CN2CCOCC2)c2ccccc2)cc1 (stereo not given),?,?,.,2µM,?,7.1µM
COCc1cc(C)nc(OCC(=O)N/N=C/c2ccc(-c3cc([N+](=O)[O-])ccc3C)o2)c1C#N,.,.,.[9.22 µM],.,.,.
COc1ccccc1N(CC(=O)N1CCN(c2ccccc2)CC1)S(=O)(=O)c1ccc(C)cc1,?,/,.,.,/,.
Clc1ccc(-c2nnc(Sc3nc4ccccc4o3)c3ccccc23)cc1,?,?,.,11µM,.,11µM
CC1CCCN(S(=O)(=O)c2ccc(NC(=O)[C@@H]3CCCN3C(=O)c3cccs3)cc2)C1 (stereo not given in full),.,.,.,.,.,.
CC(C)c1ccccc1NC(=O)Cn1c(/C=C/c2ccccc2)nc2ccccc21,10.3µM,.,9.2µM,.,?,?
CN(C)S(=O)(=O)N(CC(=O)Nc1ccc(F)c(F)c1)c1ccccc1,.,.,.,.,20.6µM,.
C(=C\c1ccccc1)/CN1CCN(C(c2cc3ccccc3o2)c2nnnn2Cc2ccccc2)CC1 (stereo not given),/,.,/,.,16µM,.
CCN(CC(=O)Nc1ccc(NC(C)=O)cc1)C(=O)CCCc1c[nH]c2ccccc12,.,.,.,.,?,.
COc1cc(CCC(=O)Nc2ccc(C)c(S(=O)(=O)N3CCCCCC3)c2)cc(OC)c1OC,.,6.5µM,.,?,3.7µM,.
O=C(CSc1nnc(-c2cccc(F)c2)o1)Nc1nncs1,.,.,.,.,.,.
CC(C)n1cnc2c(NCc3ccccc3)cc(N[C@H](C)CO)cc21,?,?,0.651µM,23.1µM,.,23.1µM
O=C(C1CCC(Cn2c(=S)[nH]c3ccccc3c2=O)CC1)N1CCN(c2ccccn2)CC1 (stereo not given),.,?,.,.,?,.
COc1ccc2[nH]c(=O)c(CN(C(=O)NC3CCCCC3)C3CCCC3)cc2c1,?,.,.,.,14.6µM,.
CCn1c(=O)cc(OCC(=O)Nc2ccc(C)cn2)c2ccccc21,20.6µM,.,.,.,?,.
Cc1ccc2oc(C(=O)NCc3ccccc3)cc(=O)c2c1,.,.,.,.,.,?
Fc1ccc(-c2cn(-c3ccccc3)c3[n+]2CCS3)cc1,.,?,.,.,.,?
CCCCCCCCCC(=O)NNC(=O)c1c(O)c2ccccc2n(CC)c1=O,.,?,.,.,?,.
COc1ccc(Cl)cc1N(C)c1nc(N2CCN(S(=O)(=O)c3ccc(C)cc3)CC2)c2ccccc2n1,/,/,/,.,/,.
COc1ccc(-c2cc(C(=O)N3CCN(c4ncccn4)CC3)c3ccccc3n2)cc1OC,.,.,8.2µM,.,.,.
CN(Cc1ccc(F)cc1)C(=O)C(Cc1ccccc1)NC(=O)c1ccccc1 (stereo not given),.,.,.,.,10.3µM,.
COC(=O)c1ccc2nc(C)cc(Nc3ccc(O)cc3)c2c1,/,.,/,/,?,/
SMILES,MCF10A rerep,KB-3-1 cytotox,SW480 rerep,HT1080 IDH1KD tx,KB-V1 cytotox,HT1080NT lethal
COC(=O)C1=C(C)NC(=O)CC1c1cc2c(cc1Br)OCO2 (stereo not given),.,.,.,.,.,.
CN(C)c1ccc(CNC(=O)Cn2c(=O)oc3cc(S(=O)(=O)N4CCCCCC4)ccc32)cc1,/,.,/,/,.,/
COCc1c(C(=O)NC2CCCCC2)sc2cccc(F)c12,?,?,.,.,?,.
Cn1c(NCc2ccccc2F)nc2cc(-c3ccsc3)sc2c1=O,/,?,/,.,?,?
CCC1(C)CC(CCNS(=O)(=O)c2ccc(C)cc2)(c2ccc(C)cc2)CCO1 (stereo not given),?,?,.,?,?,?
CN(C(=O)c1cccnc1)c1nc(-c2ccccc2)cs1,.,.,.,.,21µM,.
Cc1cc(C)c2c(=O)n(CC(=O)Nc3ccc(Cl)cc3)sc2n1,?,.,?,?,.,.
OCCN1CCN(c2nc(-c3ccccc3)c3cc(Br)ccc3n2)CC1,18.4µM,.,20.6µM,23.1µM,.,?
O=C(/C=C/c1ccc(Cl)c([N+](=O)[O-])c1)Nc1cccc(NC(=O)c2ccco2)c1,?,.,?,?,.,?
CCc1cnc2c(c1SCC(=O)c1ccc(Cl)cc1)c(=O)n(C)c(=O)n2C,/,.,/,/,.,/
Cc1ccc2[nH]cc(/C=C/c3cc[n+](C)cc3)c2c1,?,0.92µM,8.2µM,?,.,?
Clc1ccc2[nH]c3c(N4CCC5(CC4)OCCO5)ncnc3c2c1,20.6µM,14.6µM,?,8.2µM,16.4µM,16.4µM
CC(=O)c1c(O)c(C)c(O)c2c1OC1=CC(=O)C(C(C)=O)C(=O)[C@@]12C (stereo not given in full),3.7µM,?,.,.,.,.
c1ccc(N2CCN(Cc3cnc(N4CCOCC4)s3)CC2)cc1,?,.,.,.,13µM,.
CCCC1(c2ccccc2)NC(=O)N(CC(=O)Nc2cc(OC)cc(OC)c2)C1=O (stereo not given),.,.,.,.,.,.
CCCCCCn1cc(CN2CC(N3CCCC3)CS2(=O)=O)nn1 (stereo not given),/,.,/,.,?,.
CCCn1nc(NC(C)=O)c2cc3cccc(C)c3nc21,18.4µM,.,18.4µM,.,.,.
O=C(Nc1ccccc1C(F)(F)F)C1CCCC1,.,.,.,.,.,.
O=C(NCc1ccccc1)c1cccc(COc2ccc(Cl)cc2)c1,.,.,.,.,18.4µM,.
O=C(O)c1ccc2c(c1)S(=O)(=O)c1cc(N3CCN(c4cnccn4)CC3)ccc1C2=O,/,.,/,.,.,.
